CCHF vOTU inh – blocks the CCHF virus ovarian tumor domain protease. CCHFV vOTU protease, Pep-AMC fluorescence. inhibition, % at 11.5 µM. hit rate 0.55% among 370,000. AID 651958; in the data active means inhibition above about 30%
PrPC TRFRET – inhibitors of human cell surface prion protein PrPC. hit rate 0.43% among 370,000. AID 720596. P04156. TR-FRET read-out. inhibition, % at 13.8 µM; in the data active means inhibition above about 24%
Vc quorum ag-1 – induces V. cholerae light production without autoinducers. AID 588436. hit rate 0.16% among 350,000. activation, % at 18.7 µM. V. cholerae BH1578 lux reporter, luminescence, 6 h; in the data active means activation mostly above about 9.7%, no sharp cut-off; inconclusive means no clear call, values can overlap the other calls; inactive means mostly below about 3.7%
Y pestis TopoI – inhibitors of Yersinia pestis topoisomerase I | hit rate 0.064% among 360,000 | Y. pestis Topo-I cleavage product accumulation, plate reader | AID 504884 | activity, % at 10 µM; in the data active means activity above about 50%, passing the limit was not always enough; inconclusive means no clear call, values can overlap the other calls
Vc quorum ag-2 – induces V. cholerae light production without autoinducers | V. cholerae BH1578 lux reporter, luminescence, 6 h | 620 tested, under 10 active | activation, % at 50 µM | shares compounds with Vc quorum ag-1; call rule not given here
HeLa tox – kills HeLa cells within 24 hours; shares compounds with Vc quorum ag-1; HeLa viability, CellTiter-Glo ATP luminescence; activity change, negative = cytotoxicity, % at 35 µM; 25 tested, under 10 active; AID 624140;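 active means signal drop with fitted half-maximal concentration at or below twice the highest valid dose; inconclusive means flat curve with 30 to 70% loss, or poor fit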
Hits are given with their value; - = inactive; ? = inconclusive; . = not tested or not shown; + = active, no number. Only some compounds are listed: those with a hit (about 1.1% of all), similar ones and a draw of the others.

SMILES	CCHF vOTU inh	PrPC TRFRET	Vc quorum ag-1	Y pestis TopoI	Vc quorum ag-2	others
CCOC(=O)C1=C(C)N=C2SCCC(=O)N2C1c1cc(Br)ccc1OC (stereo not drawn)	-	-	-	-	-
CC(C#N)On1c(SC(C)C#N)nc2ccccc2c1=O (stereo not drawn)	-	-	-	-	-
CCOc1ccc(CNC(=O)c2ccco2)cc1	-	-	60	-	-
CCOC(=O)N1CCC(NC(=O)C2CCN(C(=O)N3CC(C)Oc4ccc(C)cc43)CC2)CC1 (stereo not drawn)	-	-	7.6	-	-
O=C(NC(NC1CCS(=O)(=O)C1)C(=O)c1cccs1)c1ccccc1 (stereo not drawn)	-	-	.	.	.
CCC(C)Cn1c(S(=O)(=O)O)nc2ccccc21 (stereo not drawn)	-	-	-	-	-
CCCCCCCCCCOC(=O)Cn1c(COc2ccc(OC)cc2)[n+](C)c2ccccc21	.	.	-	-	.
COc1cccc(CN(C)C(=O)CSC(C)C(=O)Nc2cc(C)on2)c1OC (stereo not drawn)	-	-	-	-	-
CCC(c1nnc(SCc2nc3ccccc3s2)n1Cc1ccccc1)N(C)C (stereo not drawn)	-	-	-	-	.
O=C(COc1ccc2ccccc2c1)NNC(=O)Cc1ccccc1	-	-	-	-	.
COc1ccccc1N1CCN(C(=O)c2ccc3nc(-c4ccco4)c(-c4ccco4)nc3c2)CC1	-	-	-	-	.
COC(=O)c1ccc(CNCC(=O)Nc2ccc(C(=O)OC)cc2)cc1	-	-	-	-	.
CC(C)OC(=O)CSc1nnc(SCc2cccc3ccccc23)s1	-	-	29	-	-
Cc1ccc(OCCNC(=O)c2cccc(C)c2)cc1	-	-	+	-	-	HeLa tox=-
COc1ccc(Cl)cc1S(=O)(=O)NC(C)C(=O)NCCCn1ccnc1 (stereo not drawn)	-	-	-	-	-
CCN(CC)S(=O)(=O)c1ccc(NC(=O)c2c(-c3ccccc3)noc2C)cc1	-	-	-	-	.
O=C1CCCc2ccccc2N1Cc1ccccc1	-	-	-	-	.
O=[N+]([O-])c1ccc2nc(CNc3nc(N4CCOCC4)nc4c3ncn4-c3ccsc3)[nH]c2c1	.	-	.	.	.
O=C(NCc1ccccn1)c1ccc(CS(=O)(=O)Cc2ccc(Cl)cc2)o1	-	-	15	-	-
COC(=O)c1ccccc1NC(=O)Cn1cc2c(n1)CCC(C)C2 (stereo not drawn)	-	-	30.2	-	-
Nc1cccc2nc3ccccc3cc12	.	.	-	-	.
COc1cc2[nH]c(=S)nc(NCc3ccccn3)c2cc1OC	-	-	-	-	.
C=CCn1c(=O)c(C(=O)NC(C)c2ccccc2)c(O)c2ccccc21 (stereo not drawn)	-	-	450.8	-	-
N#Cc1c(N)nc2c3c(sc(=N)c2c1N)NC(=O)CC3c1ccccc1 (stereo not drawn)	-	-	-	-	.
O=C(O)CCCC(=O)NS(=O)(=O)c1ccc(Cl)cc1	-	-	-	-	.
SMILES	CCHF vOTU inh	PrPC TRFRET	Vc quorum ag-1	Y pestis TopoI	Vc quorum ag-2	others
O=C(NC1CCS(=O)(=O)C1)c1ccc(S(=O)(=O)N2CCCC2)cc1 (stereo not drawn)	-	-	-	-	.
CCCOc1cc(C)c(S(=O)(=O)NCCOC)cc1C	-	-	-	-	-
CCOc1ccccc1N(CC(=O)Nc1ccc2c(c1)OCCO2)S(C)(=O)=O	-	-	-	-	-
COc1ccc(Oc2nnnn2-c2ccccc2)cc1	-	-	-	-	.
CC(=O)C(CC(=O)N1CCCc2ccccc21)C(=O)Nc1ccc(F)cc1 (stereo not drawn)	-	-	-	-	-
Cc1cccc(-c2noc(-c3ccccc3C(=O)NCC3CCCO3)n2)c1 (stereo not drawn)	-	-	-	-	-
CS(=O)(=O)NNC(=O)c1sccc1OCc1ncc(C(F)(F)F)cc1Cl	-	-	-	-	-
O=C(NCC1CCCO1)c1ccccc1-c1nc(-c2ccc(Cl)cc2)no1 (stereo not drawn)	-	-	-	-	.
COc1ccc(NS(=O)(=O)c2cccc(NC(=O)c3ccc(Cl)nc3)c2)cc1	-	-	-	-	.
CCOC(=O)C1CCCN(C(=O)c2cc3c(OC)c(OC)c(OC)cc3[nH]2)C1 (stereo not drawn)	-	-	16.7	-	-
C#CCOCCOCCOCCNc1nc(N2CCN(C(=O)CCCCCCCCCCNC(=O)[C@H]([C@@H](C)CC)n3cc(CCCCN=C(N)N)nn3)CC2)nc(N2CCN(C(=O)CCCCCCCCCCNC(=O)[C@H](CO)n3cc(CCCCCN)nn3)CC2)n1	.	.	-	-	.
COc1ccc(OCCOC(=O)CCS(=O)(=O)c2ccc(C)cc2)cc1	-	-	-	-	-
CC(OC(=O)c1cccc(-n2cnnn2)c1)C(=O)N(C)c1ccccc1 (stereo not drawn)	-	-	-	-	.
CC(C)CCNC(=O)CCn1nc(-c2ccc(Cl)cc2)ccc1=O	-	-	-	-	.
CCn1nnnc1NCc1cccc(OC)c1	.	.	.	.	.	HeLa tox=-
CCc1ccc(OCCNC(=O)c2ccco2)cc1	-	-	.	-	-
